According to the supplement of paper PMC10849652:
Of roughly 7,900 targets only a part is listed; those with a hit were picked by preference. About 0.6% of all pairs of compound and target were hits.

What follows are targets tested with Cc1cn(-c2cc(NC(=O)c3ccc(C)c(Nc4nccc(-c5cccnc5)n4)c3)cc(C(F)(F)F)c2)cn1 [nilotinib] (assay: log2 fold change, soluble protein after heating vs DMSO (PISA); higher = thermal stabilisation; K562 cells, 10 uM, 30 min; active = over 0.2 and 3.5 SD of the protein, either way, in both replicates (recomputed)).
Method in brief: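 K562 cells at 2×10^6 cells/mL were given 10 μM compound for 30 min. Aliquots then went through 3 min of heating across 48°C-58°C, were pooled, and were extracted in PBS with 0.5% NP-40 at 4°C, and the supernatant after 21,000xg for 90 min was quantified by TMTpro 16plex LC-MS/MS with channel sums equalised. Thermal stability relative to control samples, from duplicates, is given as log2 fold change.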

Chain of UniProt P31751 (P31751 whole entry, looked up): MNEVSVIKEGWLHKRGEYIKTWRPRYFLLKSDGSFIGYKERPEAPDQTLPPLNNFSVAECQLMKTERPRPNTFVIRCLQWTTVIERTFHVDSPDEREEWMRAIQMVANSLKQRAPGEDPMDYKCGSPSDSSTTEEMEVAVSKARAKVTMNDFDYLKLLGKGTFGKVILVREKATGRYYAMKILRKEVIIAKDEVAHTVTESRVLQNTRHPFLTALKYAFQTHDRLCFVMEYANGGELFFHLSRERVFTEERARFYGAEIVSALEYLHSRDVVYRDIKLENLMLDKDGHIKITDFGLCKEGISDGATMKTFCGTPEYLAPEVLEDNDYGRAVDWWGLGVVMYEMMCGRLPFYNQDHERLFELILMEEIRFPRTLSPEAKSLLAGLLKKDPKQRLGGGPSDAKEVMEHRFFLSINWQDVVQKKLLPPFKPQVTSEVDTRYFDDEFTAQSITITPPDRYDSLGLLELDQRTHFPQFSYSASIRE
Chain of UniProt Q93050 (Q93050 whole entry, looked up): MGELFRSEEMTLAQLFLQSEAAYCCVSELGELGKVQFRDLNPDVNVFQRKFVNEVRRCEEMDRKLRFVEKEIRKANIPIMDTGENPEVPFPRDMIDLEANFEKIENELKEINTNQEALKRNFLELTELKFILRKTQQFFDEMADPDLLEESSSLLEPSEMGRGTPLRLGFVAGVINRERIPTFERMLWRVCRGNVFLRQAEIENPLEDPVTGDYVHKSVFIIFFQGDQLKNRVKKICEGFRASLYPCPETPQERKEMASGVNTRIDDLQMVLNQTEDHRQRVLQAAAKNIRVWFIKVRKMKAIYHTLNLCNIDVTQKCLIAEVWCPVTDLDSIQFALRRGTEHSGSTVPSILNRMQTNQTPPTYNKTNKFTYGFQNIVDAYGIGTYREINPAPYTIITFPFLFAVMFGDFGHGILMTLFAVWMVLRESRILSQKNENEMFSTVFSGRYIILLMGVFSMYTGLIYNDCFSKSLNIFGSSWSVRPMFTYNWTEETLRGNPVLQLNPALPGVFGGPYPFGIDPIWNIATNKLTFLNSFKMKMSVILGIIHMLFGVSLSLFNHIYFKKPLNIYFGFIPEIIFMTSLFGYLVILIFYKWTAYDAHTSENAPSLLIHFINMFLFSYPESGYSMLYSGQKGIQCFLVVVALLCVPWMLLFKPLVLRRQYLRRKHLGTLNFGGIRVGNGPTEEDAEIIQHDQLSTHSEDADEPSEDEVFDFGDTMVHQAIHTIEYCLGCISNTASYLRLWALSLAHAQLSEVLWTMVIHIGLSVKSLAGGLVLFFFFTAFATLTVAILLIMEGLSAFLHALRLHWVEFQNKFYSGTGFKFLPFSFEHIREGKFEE
Chain of UniProt Q9Y6E2 (Q9Y6E2 whole entry, looked up): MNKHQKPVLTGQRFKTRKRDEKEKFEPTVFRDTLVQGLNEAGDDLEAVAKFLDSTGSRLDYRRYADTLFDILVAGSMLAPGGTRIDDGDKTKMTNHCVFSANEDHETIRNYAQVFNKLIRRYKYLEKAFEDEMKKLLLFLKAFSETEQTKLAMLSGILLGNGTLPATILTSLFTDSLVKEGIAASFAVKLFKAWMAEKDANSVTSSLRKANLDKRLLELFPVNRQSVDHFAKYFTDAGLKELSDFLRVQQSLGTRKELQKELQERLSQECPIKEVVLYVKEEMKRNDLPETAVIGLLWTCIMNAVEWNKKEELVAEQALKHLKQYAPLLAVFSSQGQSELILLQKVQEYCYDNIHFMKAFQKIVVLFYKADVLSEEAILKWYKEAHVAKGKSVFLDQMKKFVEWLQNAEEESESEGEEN
Chain of UniProt Q9UBL3 (Q9UBL3 whole entry, looked up): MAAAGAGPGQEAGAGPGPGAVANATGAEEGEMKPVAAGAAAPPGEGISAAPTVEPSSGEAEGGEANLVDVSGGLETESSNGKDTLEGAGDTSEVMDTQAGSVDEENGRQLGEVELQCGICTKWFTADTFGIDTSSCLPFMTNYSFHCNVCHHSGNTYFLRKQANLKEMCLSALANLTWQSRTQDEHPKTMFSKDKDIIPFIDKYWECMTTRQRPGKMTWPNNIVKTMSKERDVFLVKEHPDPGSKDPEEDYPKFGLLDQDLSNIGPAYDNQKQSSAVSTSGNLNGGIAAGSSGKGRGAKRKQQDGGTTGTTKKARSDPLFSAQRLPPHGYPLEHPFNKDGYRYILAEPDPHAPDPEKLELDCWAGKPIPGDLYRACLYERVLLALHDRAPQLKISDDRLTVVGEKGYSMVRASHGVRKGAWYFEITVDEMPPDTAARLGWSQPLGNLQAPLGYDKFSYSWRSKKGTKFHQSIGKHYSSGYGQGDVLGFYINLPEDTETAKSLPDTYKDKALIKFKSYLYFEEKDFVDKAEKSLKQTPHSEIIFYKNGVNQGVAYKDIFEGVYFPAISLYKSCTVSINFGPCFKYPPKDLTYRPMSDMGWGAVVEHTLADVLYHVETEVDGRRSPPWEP
Chain of UniProt P54886 (P54886 whole entry, looked up): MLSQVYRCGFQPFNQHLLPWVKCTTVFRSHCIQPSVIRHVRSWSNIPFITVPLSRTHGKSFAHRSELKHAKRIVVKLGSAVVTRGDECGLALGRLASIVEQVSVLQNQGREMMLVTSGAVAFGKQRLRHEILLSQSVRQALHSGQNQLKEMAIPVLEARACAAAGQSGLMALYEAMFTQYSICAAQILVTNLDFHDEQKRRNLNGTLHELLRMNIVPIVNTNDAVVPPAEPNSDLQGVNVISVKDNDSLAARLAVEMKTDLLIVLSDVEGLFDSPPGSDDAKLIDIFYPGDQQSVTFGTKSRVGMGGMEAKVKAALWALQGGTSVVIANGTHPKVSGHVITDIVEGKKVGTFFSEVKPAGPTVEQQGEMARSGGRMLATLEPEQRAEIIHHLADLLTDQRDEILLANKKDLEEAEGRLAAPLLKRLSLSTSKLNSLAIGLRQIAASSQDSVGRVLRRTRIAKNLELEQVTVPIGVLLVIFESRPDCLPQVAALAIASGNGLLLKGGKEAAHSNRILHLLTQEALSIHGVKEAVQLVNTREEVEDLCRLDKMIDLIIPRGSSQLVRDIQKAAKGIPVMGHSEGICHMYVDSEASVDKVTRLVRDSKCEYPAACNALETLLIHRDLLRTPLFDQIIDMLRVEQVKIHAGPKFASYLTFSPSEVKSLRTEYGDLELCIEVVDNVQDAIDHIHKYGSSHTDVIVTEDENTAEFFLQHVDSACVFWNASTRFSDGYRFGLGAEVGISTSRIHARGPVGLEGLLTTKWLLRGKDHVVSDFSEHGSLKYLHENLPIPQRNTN
Chain of UniProt Q9P287 (Q9P287 whole entry, looked up): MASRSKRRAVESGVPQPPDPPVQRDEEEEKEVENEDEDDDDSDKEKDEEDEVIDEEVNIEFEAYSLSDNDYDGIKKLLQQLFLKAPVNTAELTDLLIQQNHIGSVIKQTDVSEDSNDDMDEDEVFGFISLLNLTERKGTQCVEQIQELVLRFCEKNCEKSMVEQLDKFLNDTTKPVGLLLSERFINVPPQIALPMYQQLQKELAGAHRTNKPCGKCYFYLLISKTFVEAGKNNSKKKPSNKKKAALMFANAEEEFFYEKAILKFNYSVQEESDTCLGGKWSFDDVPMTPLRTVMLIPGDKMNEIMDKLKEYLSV
Chain of UniProt P08243 (P08243 whole entry, looked up): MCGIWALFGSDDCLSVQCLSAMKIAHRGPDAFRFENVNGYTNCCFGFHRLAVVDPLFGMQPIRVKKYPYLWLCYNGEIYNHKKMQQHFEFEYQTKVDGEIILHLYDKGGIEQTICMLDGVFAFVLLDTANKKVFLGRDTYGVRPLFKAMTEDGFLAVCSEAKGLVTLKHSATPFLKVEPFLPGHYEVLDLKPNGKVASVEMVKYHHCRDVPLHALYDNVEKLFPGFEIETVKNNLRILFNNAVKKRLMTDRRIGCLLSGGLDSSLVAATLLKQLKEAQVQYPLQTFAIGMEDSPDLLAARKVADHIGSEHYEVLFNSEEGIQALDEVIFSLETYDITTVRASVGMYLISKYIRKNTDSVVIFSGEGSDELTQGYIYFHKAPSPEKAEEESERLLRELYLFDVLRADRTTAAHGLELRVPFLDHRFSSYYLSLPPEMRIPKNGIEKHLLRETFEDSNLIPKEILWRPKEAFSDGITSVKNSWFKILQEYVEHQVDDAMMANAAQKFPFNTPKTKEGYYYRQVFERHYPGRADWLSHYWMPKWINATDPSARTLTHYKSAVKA
Chain of UniProt P56385 (P56385 whole entry, looked up): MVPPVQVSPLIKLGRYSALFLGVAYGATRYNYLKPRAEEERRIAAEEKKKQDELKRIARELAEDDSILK
Chain of UniProt P53680 (P53680 whole entry, looked up): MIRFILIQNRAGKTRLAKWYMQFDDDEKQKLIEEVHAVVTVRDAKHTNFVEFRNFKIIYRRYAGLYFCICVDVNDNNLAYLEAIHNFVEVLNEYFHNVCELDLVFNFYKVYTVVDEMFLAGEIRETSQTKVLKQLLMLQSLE
Chain of UniProt P49748 (P49748 whole entry, looked up): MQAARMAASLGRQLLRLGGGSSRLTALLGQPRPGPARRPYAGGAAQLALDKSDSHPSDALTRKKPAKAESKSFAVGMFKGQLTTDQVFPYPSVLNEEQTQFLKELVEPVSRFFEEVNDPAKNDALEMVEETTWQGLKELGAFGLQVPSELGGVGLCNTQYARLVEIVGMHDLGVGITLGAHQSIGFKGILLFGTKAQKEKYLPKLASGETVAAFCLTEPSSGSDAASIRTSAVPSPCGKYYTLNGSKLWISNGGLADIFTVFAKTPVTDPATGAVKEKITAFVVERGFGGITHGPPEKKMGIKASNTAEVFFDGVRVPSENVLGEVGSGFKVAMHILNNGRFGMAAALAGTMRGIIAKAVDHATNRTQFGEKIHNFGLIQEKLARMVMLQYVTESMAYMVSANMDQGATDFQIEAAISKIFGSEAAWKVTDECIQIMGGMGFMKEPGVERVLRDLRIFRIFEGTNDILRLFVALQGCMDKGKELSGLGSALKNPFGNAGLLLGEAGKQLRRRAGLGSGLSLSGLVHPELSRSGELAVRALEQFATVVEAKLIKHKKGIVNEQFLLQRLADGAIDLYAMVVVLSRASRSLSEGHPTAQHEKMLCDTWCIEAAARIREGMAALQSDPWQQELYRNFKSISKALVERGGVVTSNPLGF

log2 fold change, inactive:
BZW2 (UniProt Q9Y6E2) -0.057, ALDH6A1 (UniProt Q02252) -0.003, ATAD3B (UniProt Q5T9A4) -0.072, ASNS (UniProt P08243) 0.002, ALG11 (UniProt Q2TAA5) 0.001, AGPAT5 (UniProt Q9NUQ2) 0.008, ALDH9A1 isoform 3 (UniProt P49189) 0.012, ARL2BP (UniProt Q9Y2Y0) -0.078, ASH2L (UniProt Q9UBL3) -0.008, ACO2 (UniProt Q99798) -0.02, APOB (UniProt P04114) -0.132, AMFR (UniProt Q9UKV5) -0.051, AKT2 (UniProt P31751) -0.037, BCAP29 isoform 2 (UniProt Q9UHQ4) -0.002, ADD3 (UniProt Q9UEY8) 0.031, ATP6V0A1 isoform 3 (UniProt Q93050) -0.026, BCCIP isoform 2 (UniProt Q9P287) -0.046, BRD4 (UniProt O60885) -0.144, ATL2 (UniProt Q8NHH9) 0.081, BRIX1 (UniProt Q8TDN6) 0.085, ACBD6 (UniProt Q9BR61) 0.017, ABCB6 (UniProt Q9NP58) 0.022, ATG4B isoform 2 (UniProt Q9Y4P1) -0.061, ALDH18A1 (UniProt P54886) -0.3, AGPAT3 isoform 3 (UniProt Q9NRZ7) -0.012, ANKZF1 (UniProt Q9H8Y5) -0.151, AK6 (UniProt Q9Y3D8) -0.141, AP2S1 (UniProt P53680) -0.019, ACADVL isoform 3 (UniProt P49748) 0.032, ATP5ME (UniProt P56385) 0.022, B4GALT1 (UniProt P15291) 0.066, ALKBH5 (UniProt Q6P6C2) 0.018, ATP12A isoform 2 (UniProt P54707) 0.02, ABHD16A (UniProt O95870) 0.177, BAP1 (UniProt Q92560) 0.007, ARMC8 (UniProt Q8IUR7) -0.036
